Test results from article PMC4336329 (PLoS ONE, 2015).
About 14,000 (4.5%) of roughly 310,000 compounds showed an effect of 50% or more. Effects have a minus sign here. The sample as a whole holds a higher share of strong results than the screen did.

Target: human ether-à-go-go-related gene (hERG) potassium channel (human, UniProt Q12809)
Experiment: primary screen, population patch clamp on CHO cells stably expressing hERG; higher = less effect of the substance
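Note: peak tail current of the secondary pulse compared with the same well before compound.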

Chain of human ether-à-go-go-related gene (hERG) potassium channel (Q12809 whole entry, looked up): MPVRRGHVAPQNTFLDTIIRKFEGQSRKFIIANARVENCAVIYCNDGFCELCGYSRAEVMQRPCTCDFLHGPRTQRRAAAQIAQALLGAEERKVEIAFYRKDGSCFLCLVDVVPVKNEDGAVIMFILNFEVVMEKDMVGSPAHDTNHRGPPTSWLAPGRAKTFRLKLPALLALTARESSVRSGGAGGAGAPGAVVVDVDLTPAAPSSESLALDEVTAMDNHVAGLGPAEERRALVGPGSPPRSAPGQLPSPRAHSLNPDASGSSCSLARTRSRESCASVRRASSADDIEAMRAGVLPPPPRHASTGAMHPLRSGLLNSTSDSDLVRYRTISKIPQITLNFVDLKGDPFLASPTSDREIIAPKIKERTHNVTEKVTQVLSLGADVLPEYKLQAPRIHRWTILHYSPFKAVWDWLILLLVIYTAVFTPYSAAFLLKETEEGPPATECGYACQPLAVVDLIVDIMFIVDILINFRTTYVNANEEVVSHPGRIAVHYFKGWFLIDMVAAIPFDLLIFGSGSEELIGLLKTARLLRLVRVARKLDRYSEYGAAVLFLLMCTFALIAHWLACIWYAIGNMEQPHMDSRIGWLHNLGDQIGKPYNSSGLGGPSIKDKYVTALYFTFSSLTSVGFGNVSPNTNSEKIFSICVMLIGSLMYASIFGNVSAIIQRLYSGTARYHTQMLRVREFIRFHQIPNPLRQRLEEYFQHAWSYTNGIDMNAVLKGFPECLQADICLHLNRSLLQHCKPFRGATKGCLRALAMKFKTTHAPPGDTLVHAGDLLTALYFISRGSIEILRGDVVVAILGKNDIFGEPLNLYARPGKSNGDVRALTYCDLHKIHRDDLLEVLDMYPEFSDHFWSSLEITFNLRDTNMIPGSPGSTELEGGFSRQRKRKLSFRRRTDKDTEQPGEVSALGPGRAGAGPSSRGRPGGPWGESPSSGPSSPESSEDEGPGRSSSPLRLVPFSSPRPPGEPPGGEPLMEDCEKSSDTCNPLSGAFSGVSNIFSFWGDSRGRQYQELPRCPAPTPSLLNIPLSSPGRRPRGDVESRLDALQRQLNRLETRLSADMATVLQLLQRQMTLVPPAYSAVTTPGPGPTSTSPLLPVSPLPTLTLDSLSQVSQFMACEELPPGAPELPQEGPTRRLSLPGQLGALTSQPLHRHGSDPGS

| Structure (SMILES) | hERG current change (%, negative = inhibition) at 10uM |
| --- | --- |
| CCc1ccc(-c2cc(C(=O)Nn3cnnc3)c3ccccc3n2)cc1 | 10.7% |
| COc1ccc(Br)cc1/C=N/N1C(=O)CSC1=S | 17.3% |
| O=C(Nc1cccc2[nH]ncc12)c1ccc(F)cc1 | -17.4% |
| Cc1ccc(-n2c(O)c(C=NCc3ccccn3)c3ccccc3c2=O)cc1C | -11.5% |
| O=C(NCCC(=O)N1CCN(c2ccccc2O)CC1)c1ccc(Br)cc1 | -13.3% |
| O=C(Cn1c(C(=O)N2CCN(C3CCCCC3)CC2)cc2sccc21)c1ccccc1 | -70.7% |
| Cc1cc(C)c(NC(=O)C2CCN(C(=O)c3ccco3)CC2)c(C)c1 | 19.9% |
| Cc1cc(NC(=O)CSc2nncc(=O)n2N)no1 | 1.99% |
| CCCCc1ncc(CN2CCN(Cc3ccc(C)cc3)C(CCO)C2)[nH]1 (stereo not drawn) | -57.9% |
| CCOC(=O)c1[nH]c2ccccc2c1NC(=O)CN(C)C | 7.08% |
| C=CCNC(=O)C(C(=O)OCC)C1CCCCC1 (stereo not drawn) | -53.3% |
| N/C(=N\OC(=O)/C=C/c1ccc(Br)cc1)c1ccccn1 | -6.37% |
| O=[N+]([O-])CC(c1ccccc1)c1c[nH]c2ccccc12 (stereo not drawn) | 10.6% |
| CCc1c(C(=O)NNC(=S)NC2CCCCC2)csc1C | 16.3% |
| COc1ccc(NC(=O)CSc2nc(=O)n(CCN(C)C)c3c2CCCC3)cc1OC | -11.5% |
| COC(C)(C)[C@H](O)COc1c2ccoc2cc2oc(=O)ccc12 | 11.2% |
| COc1cc(C2NC(=O)c3ccccc3O2)cc(OC)c1OC (stereo not drawn) | -9.55% |
| Cc1cc(Br)ccc1OCCCCN1CCC(C)CC1.O=C(O)C(=O)O | -67.9% |
| COc1cccc(-c2nn3c(-c4cccc(C)c4)nnc3s2)c1 | 17.5% |
| CCOc1cc(C2NC(=O)NC(C)=C2C(C)=O)cc(Cl)c1OCC(=O)O (stereo not drawn) | 5.35% |

| Structure (SMILES) | hERG current change (%, negative = inhibition) at 10uM |
| --- | --- |
| CC(=O)Cn1c(CN2CCN(C(=O)c3ccco3)CC2)nc2c1c(=O)n(C)c(=O)n2C | 16% |
| CCOc1ccccc1C(=O)N1CCC(n2nnc3cc(C)ccc32)CC1 | -47.4% |
| CCOC(=O)c1sc(NC(=O)CCN2CCN(C)CC2)c(C(=O)OCC)c1C | -79% |
| NS(=O)(=O)c1ccc(CCNC(=O)Nc2ccc(Cl)cc2)cc1 | -9.65% |
| Cc1cccc(NC(=O)N2CCC(n3nnc4cc(C)ccc43)CC2)c1 | -62.9% |
| COc1ccc(-c2cc(C(F)(F)F)nc(SCC(=O)NCc3cccs3)n2)cc1OC | -3.84% |
| CCOc1ccc(OCCN2CCCCC2)cc1.O=C(O)C(=O)O | -21.7% |
| Cc1ccc(C)c(S(=O)(=O)NCC(=O)Nc2ccc3c(c2)OCO3)c1 | 3.55% |
| CCCCCn1c(SC(C)C(C)=O)nc2c1c(=O)[nH]c(=O)n2C (stereo not drawn) | -92.5% |
| Cn1c(SCc2ccc(Br)cc2)nnc1-c1ccccn1 | -19.4% |
| Cc1cc(Cl)c2oc(C(=O)N3CCN(C(=O)c4ccco4)CC3)c(C)c2c1 | -53.9% |
| COCCCNC(=O)CCc1c(C)nc2c(-c3ccc(F)cc3)c(C)nn2c1C | -38.5% |
| O=C(NC1CCN(Cc2ccccc2)CC1)c1ccccc1Cl | 1.15% |
| COc1cccc(N2C(=O)CC(N3CCN(c4ccc([N+](=O)[O-])cc4)CC3)C2=O)c1 (stereo not drawn) | -52.1% |
| CCCCN(CCCC)CCNC(=O)CN1C(=O)COc2ccc(S(=O)(=O)N3CCOCC3)cc21 | -42.3% |
| CN(Cc1ccccc1)Cc1nc2c(c(=O)n(C)c(=O)n2C)n1CCc1ccccc1 | -48.3% |
| Cc1ccccc1CNC(=O)CCCn1ncn2c(cc3occc32)c1=O | -14.7% |
| Cc1cccc(OCC(=O)Nc2ccc(NC(=O)c3ccco3)c(C)c2)c1 | -15.3% |
| COc1cc2ncnc(NCc3ccc(C)cc3)c2cc1OC | -0.937% |
| Clc1cccc(Cl)c1C1N2CCCN12 (stereo not drawn) | 11.4% |

| Structure (SMILES) | hERG current change (%, negative = inhibition) at 10uM |
| --- | --- |
| COc1ccc(CN2CCC(Oc3ccc(C(=O)N4CCCCC4)cc3)CC2)cc1C | -45.7% |
| COc1ccc(S(=O)(=O)N2CCN(CC(=O)NC3CCCC3)CC2)cc1 | 0.823% |
| O=c1[nH][nH]c(-c2ccccc2)c1C=Nc1cccc(Cl)c1 | 5.35% |
| COc1cc2[nH]c3c(N4CCN(c5ccccn5)CC4)ncnc3c2cc1OC | 13.1% |
| O=C1CCN(C(=O)CCCn2c(=O)oc3ccccc32)CC1 | 17% |
| O=C1NC(c2ccc3c(c2)OCO3)Nc2ccccc21 (stereo not drawn) | 10.5% |
| COCCn1c(CN(Cc2ccccc2)Cc2ccccc2)nc2c1c(=O)n(C)c(=O)n2C | -62.8% |
| O=C(NCCCCCCNC(=O)OCCO)OCCO | 28.4% |
| Cc1noc(C)c1COC(=O)COc1ccc(C#N)cc1 | 2.8% |
| Cn1cc(CN2CCC(O)CC2)c(-c2ccc(Oc3ccccc3)cc2)n1 | -23.7% |
| Cc1ccc(-c2cn(-c3ccc(OC(F)F)cc3)c3[n+]2CCCCC3)cc1.[Br-] | -61.6% |
| Cc1sc2ncnc(NC3CCN(Cc4ccccc4)CC3)c2c1C | -79.6% |
| CCC12CN3CCN(CC(C3)/C1=N/NC(=O)c1ccncc1)C2 | 21.2% |
| CCCc1ccc(OCC(=O)NNC(=O)c2cccnc2)cc1 | -10.9% |
| COc1ccc(NC(=O)CCCN2C(=O)C(c3ccccc3)Oc3cccnc32)cc1OC (stereo not drawn) | 1.23% |
| CCn1ccnc1[C@@H]1C[C@H]2CN(Cc3cccc(Cl)c3)C(=O)[C@]23CCCN13 | -39.3% |
| c1ccc(CNc2nc(-c3cccnc3)nc3ccccc23)cc1 | -23.4% |
| CC(Cc1n[nH]c(=S)n1N)c1ccccc1 (stereo not drawn) | 19.8% |
| CNc1oc(-c2ccc(Cl)cc2)nc1C#N | -4.17% |
| CCOC(=O)N1CCN(C(=O)CN(C2CCCCC2)S(=O)(=O)c2ccc(Cl)cc2)CC1 | -47.8% |
